An excerpt weighted towards active compounds, which were near 7.6% of everything screened.
VP16 counter – counter-screen for ROR gamma inhibitors: Gal4-VP16 reporter | Potency, µM (top dose mostly 53.6 µM), for inactives: at the highest dose activity, negative = inhibition, most hits filed as inhibitors | Drosophila S2 Gal4-VP16 UAS-luciferase, luminescence, 20 h | hit rate 3.5% among 310,000;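 note: Gal4-VP16 expression switched on by copper sulfate through the metallothionein promoter; potency is the fitted concentration of half-maximal effect; % is set by controls: 0 for no effect and ±100 for the full control effect; nearly all actives have a fitted effect of over 50% in size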
RORgamma inh – blocks mouse ROR gamma transcriptional activity; P51450; Drosophila S2 Gal4-RORgamma UAS-luciferase reporter, 20 h; Potency, µM (titrated, usually from 53.6 µM), for the others: at the top dose activity change, negative = inhibition, usual class: inhibitors; hit rate 5.4% among 310,000; note: potency is the fitted concentration of half-maximal effect; % is set by controls: 0 for no effect and ±100 for the full control effect; nearly all actives have a fitted effect of over 60% in size
Target sequence (P51450 whole entry, looked up, the tested form may be a part): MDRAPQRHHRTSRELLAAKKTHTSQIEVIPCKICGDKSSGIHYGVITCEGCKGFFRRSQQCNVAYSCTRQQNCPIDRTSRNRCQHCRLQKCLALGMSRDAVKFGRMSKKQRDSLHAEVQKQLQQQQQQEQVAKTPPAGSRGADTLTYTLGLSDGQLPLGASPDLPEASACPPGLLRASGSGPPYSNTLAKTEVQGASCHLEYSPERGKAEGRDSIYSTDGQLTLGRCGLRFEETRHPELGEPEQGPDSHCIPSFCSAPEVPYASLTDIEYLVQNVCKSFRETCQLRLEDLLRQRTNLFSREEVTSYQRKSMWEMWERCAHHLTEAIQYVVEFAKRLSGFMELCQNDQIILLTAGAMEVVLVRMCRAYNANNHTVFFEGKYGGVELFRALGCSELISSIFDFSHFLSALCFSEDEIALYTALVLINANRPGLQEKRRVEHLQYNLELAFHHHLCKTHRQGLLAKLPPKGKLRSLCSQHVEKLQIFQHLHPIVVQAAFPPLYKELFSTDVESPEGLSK
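Stable Schneider cell line, Gal4 DNA-binding domain fused to ROR gamma, UAS-luciferase. Cmpd 1 hr RT → CuSO4 700 uM final → 20 hr RT → luciferase reagent 10 min → luminescence.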
Giardia killer – Giardia lamblia killing. Giardia lamblia trophozoite viability. activity change, % at 7.66 µM, hits read low. hit rate 0.15% among 340,000; in the data active = activity change below about -80%; inconclusive = between about -30% and that limit;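 note: parasites exposed to compound for two days anaerobically before the ATP read; % is set by controls: 0 for no effect and ±100 for the full control effect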
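Each well holds 100 Giardia trophozoites and compound. After two days (48 hrs) at 37 deg C in anaerobic conditions, ATP is quantified by luminescence.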
p53 reactivator – re-activators of mutant p53. H1299 p53-A138V BP100-luciferase reporter, luminescence, 24 h. Potency, µM (top dose mostly 92.2 µM), for the others: at the highest dose activity change, positive = activation, most hits filed as activators. hit rate 0.063% among 320,000. AID 504706; note: potency is the fitted concentration of half-maximal effect; % of control where 0% means no effect; nearly all actives have a fitted effect of over 45% in size
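p53-null H1299 cells stably carrying temperature-sensitive p53-A138V and a BP100-luciferase reporter were pinned with compounds (4-point, 1:5 series) and held 24 hrs at 37 deg C. Luminescence was read 10 min after detection reagent.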
BRCA1 expr act – BRCA1 expression activation | MCF7-BRCA1-FFLuc reporter, luminescence, 48 h; response scale: scaled: vehicle 0%, 10 µM genistein 100% | Potency, µM (highest dose often 46.1 µM), inactives show at the highest dose activation, actives largely listed as activators | hit rate 1.1% among 380,000; note: potency is the fitted concentration of half-maximal effect; nearly all actives have a fitted effect of over 80% in size
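MCF7-BRCA1-FFLuc cells, 2000/well in phenol-red-free MEM, attached 2 h then treated 48 h at 37 C. Luciferase luminescence read 15 min after reagent; normalized to genistein maximum activation (10microM) and DMSO, concentration-response fitted.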
ELG1 DNA repair – blocks ELG1-dependent DNA repair in HEK293T cells. HEK293T ELG1-luciferase reporter, luminescence, 16 h; DNA damage induced by 5-fluorouridine. hit rate 2.3% among 330,000. Potency, µM (series often up to 46.1 µM), for inactives: at the highest dose activity change, negative = inhibition, most hits filed as inhibitors. AID 504467; note: potency is the fitted concentration of half-maximal effect; % is set by controls: 0 for no effect and ±100 for the full control effect; nearly all actives have a fitted effect of over 55% in size
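Step one: seed 2,000 cells per well. Step two: pin-transfer compound or DMSO alongside 5-fluorouridine. Step three: incubate 16 hr, 37 °C, 5% CO2. Step four: add ONE-Glo, wait 30 min, read luminescence.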
Active calls of the source: *; ? = inconclusive; / = not tested or not shown; [ ] = dose if it differs, or a comment. Unless noted, calls come from the whole dose curve; as a rule, active = well fitted curve in the direction sought with a large enough effect; inconclusive = small, poorly fitted or top-dose-only effect, or another doubt; inactive = no such curve, though single readings can be large; an effect the other way counts as inactive or inconclusive.

SMILES | VP16 counter | RORgamma inh | Giardia killer | p53 reactivator | BRCA1 expr act | ELG1 DNA repair
C=CCn1c(CSc2ccc(C)cc2)n[nH]c1=S | 14.1µM* | 3.98µM* | 14.8 | -3.0% | 13.4% | 16.4%
Cc1ccc(/C=C/C(=O)NCc2cccs2)c(C)c1 | -18.3% | -32.0% | 0.5 | 6.3% | 10µM* | ?
O=C1C2C3c4ccccc4C(c4ccccc43)[C@@H]2c2nc3ccccc3n21 (some centres not stated) | -9.1% | 11.2µM* | ? | -4.3% | -11.8% | ?
CCn1c(SCC(=O)N2c3ccccc3Sc3ccccc32)nnc1-c1ccco1 | -6.8% | 0.5% | 19.5 | -4.5% | -40.3% | ?
COc1cc(NC(=O)c2ccccc2-c2ccccc2)cc(OC)c1 | 5.1% | 24.4% | 1.3 | -2.5% | -27.1% | 0.5%
CCOc1ccc(NC(=S)Nc2ccc(C)c([N+](=O)[O-])c2)cc1 | ? | 14.1µM* | 5.5 | 17.9% | -15.8% | -7.9%
NC(=O)c1c(NC(=O)CSc2nnc(Cc3ccccc3)n2Cc2ccco2)sc2c1CCC2 | 21.7% | -1.0% | -3.8 | 11.6% | -58.1% | 23.1µM*
CC(=O)C1=C(C)NC(SCC(=O)c2ccc(Cl)c(Cl)c2)=C(C#N)C1c1ccco1 (configuration not stated) | -63.4% | ? | -7.1 | 0.8% | -45.8% | ?
O=C(COc1cccc(Br)c1)NN=C1c2ccccc2-c2ccccc21 | ? | 20µM* | -12.8 | -4.5% | -5.0% | 14.3%
O=C(COc1ccc(Br)cc1)c1ccc2c(c1)CCCC2 | 3.2% | 26.8% | 20.3 | -0.7% | 18.7% | 16.2%
CC1=C/C(=N\OC(=O)/C=C/c2ccccc2)C(C)=CC1=O | -0.5% | -3.4% | 13.8 | -4.6% | -3.9% | 11.7%
NS(=O)(=O)c1ccc(CNC(=O)C(Cc2ccccc2)NS(=O)(=O)c2ccccc2F)cc1 (configuration not stated) | -1.7% | 12.7% | 0.3 | -0.3% | -8.6% | 0.1%
COc1ccc(CNC(=S)Nc2cc(C)cc(C)c2)cc1 | 12.6µM* | 3.98µM* | -7.0 | -14.2% | 15.1% | -13.2%
Oc1ccc(-c2nnc(-c3ccc(O)cc3)nn2)cc1 | ? | 11.2µM* | -16.3 | ? | ? | ?
COc1ccc(/C=C/C(=O)Nc2ccc(C(C)=O)cc2)cc1S(=O)(=O)N1CCOCC1 | / | / | / | / | 7.8% | /
CC(=O)c1cccc(NC(=O)c2ccc([N+](=O)[O-])o2)c1 | / | / | -87.6* | / | -18.0% | /
Cc1ccc(NC(=O)CCNC(=O)c2ccc([N+](=O)[O-])cc2)cc1S(=O)(=O)N(C)C | 1.0% | 41.8% | 1.0 | -1.9% | 0.0% | 13µM*
Cc1ccccc1/C(N)=N/OC(=O)c1ccc(F)cc1 | -11.7% | -23.8% | 0.6 | ? | 30.0% | ?
CC(C)Cc1nccs1 | -7.1% | 2.2% | -25.7 | 0.9% | 1.0% | 4.5%
Cc1nn(-c2ccccc2)c(Cl)c1/C=N/NC(=O)OC(C)(C)C | 0.9% | ? | 1.1 | ? | ? | ?
Cc1ccccc1-n1c(-c2ccoc2C)n[nH]c1=S | ? | 10µM* | -16.7 | 3.6% | -14.3% | ?
CCCCOc1ccc(N2C(=O)CC(NCCc3ccc(S(N)(=O)=O)cc3)C2=O)cc1 (configuration not stated) | -5.2% | 5.3% | -5.7 | 2.2% | 1.7% | -3.5%
O=C(c1cc(COc2ccc(F)cc2Cl)on1)N1CCC(c2ccncc2)CC1 | 7.08µM* | 11.2µM* | -27.0 | 2.0% | -34.2% | -7.0%
COc1ccc2[nH]c3c(c2c1)CCN1C(=O)N([C@@H](C)C(=O)NC2CC2)C(=O)[C@]31C | 7.1% | -14.6% | -15.2 | / | -9.2% | 1.5%
NC(=O)CC(NC(=O)c1ccc(Br)cc1)c1ccc(N2CCC(Cc3ccccc3)CC2)c([N+](=O)[O-])c1 (configuration not stated) | 20µM* | -6.3% | 11.1 | / | -41.6% | ?
SMILES | VP16 counter | RORgamma inh | Giardia killer | p53 reactivator | BRCA1 expr act | ELG1 DNA repair
COc1ccc(CC(=O)Nc2nc(-c3ccccc3)c(C(C)=O)s2)cc1OC | -8.5% | -9.3% | -1.7 | -9.0% | -47.2% | 18.3µM*
O=c1oc2ccccc2cc1-c1nnc(NCc2ccco2)s1 | ? | -41.5% | 6.4 | ? | 4.9% | ?
O=C(NCc1ccco1)c1ccc([N+](=O)[O-])o1 | 1.9% | 5.01µM* | -80.5* | ? | -32.9% | -12.0%
CC1CCCCC1NC(=O)C1CCN(S(=O)(=O)c2cccc3nsnc23)CC1 (configuration not stated) | -2.1% | 1.9% | -12.3 | -0.4% | 4.6% | -4.2%
CCC(=O)Nc1ccc2c(c1)N(C(C)=O)c1ccccc1CC2 | 15.5% | -43.2% | 10.9 | / | -2.0% | -6.6%
COc1cc2c(cc1OC)-c1n[nH]c(=S)n1C(C)(C)C2 | ? | 7.94µM* | 15.9 | -1.8% | 0.4% | ?
Cc1ccc(/C=N\NC(=O)c2cc([N+](=O)[O-])cc([N+](=O)[O-])c2)o1 | ? | 2.51µM* | 1.8 | 1.6% | 10.6% | -24.4%
O=C(NC12CC3CC(CC(C3)C1)C2)c1cnccn1 | -8.3% | -1.5% | -12.1 | 4.6% | 1.4% | 9.8%
O=C(O)c1ccc2c(=O)n3c(nc2c1)/C(=C/c1cccc(Cl)c1Cl)CC3 | 5.4% | ? | 12.2 | 1.7% | -12.6% | 1.2%
CNC(=S)Nc1ccc2nc(C)c(C)nc2c1 | -6.0% | 24.5% | 3.2 | 3.4% | 18.9% | 16.8%
Cc1ccc(C)c(NC(=O)CCN2CC(C)CC(C)C2)c1 (configuration not stated) | -4.7% | -26.8% | -2.7 | / | 0.0% | ?
Cc1cccc(NC(=O)CN2CCN(C(=O)c3c(C)nn(Cc4ccccc4)c3C)CC2)c1C | / | / | 14.0 | 3.5% | -14.1% | -7.5%
C=CCn1c(-c2sccc2C)n[nH]c1=S | ? | 10µM* | -2.1 | 1.0% | -11.8% | -2.3%
CC(C)CCN1CCC(CN2CCNC(=O)C2=O)CC1 | / | / | 22.0 | / | 3.2% | /
COc1cc2cc(CCCO)oc(=O)c2cc1OC | / | / | -2.9 | -4.3% | -4.4% | ?
CCOc1ccc(CN2CCN(C(=O)c3ccccc3)CC2)cc1 | 6.3% | 8.3% | -7.8 | 1.0% | 2.6% | 9.2µM*
O=C(NCC1CCCCC1)c1ccc(F)c(S(=O)(=O)N2CCOCC2)c1 | / | / | -19.2 | 5.3% | -28.8% | 0.5%
CC1=NN(C(=O)Cc2ccc([N+](=O)[O-])cc2)C(O)(C(F)(F)C(F)(F)F)C1 (configuration not stated) | 5.01µM* | 3.55µM* | 5.7 | -2.7% | -25.2% | -3.2%
Cc1ccc(NC(=O)CS(=O)CC(=O)NCCCN(C)c2ccccc2)cc1 (configuration not stated) | 3.4% | 4.0% | -7.9 | -1.1% | -0.5% | -10.2%
O=C(c1ccc([N+](=O)[O-])o1)N1CCc2ccccc21 | 15.8% | -35.5% | -88.1* | / | -69.6% | ?
Cc1ccc(C(=O)NCc2ccccc2)cc1Br | -8.6% | 12.8% | 7.8 | 1.0% | 61.2% | 23.3%
CN(C)c1ccc(NC(=O)CN2CCc3ccccc3C2)cc1 | 23.9% | 4.3% | 3.5 | ? | 11.2µM* | ?

Source: PubChem BioAssay (National Center for Advancing Translational Sciences (NCATS))
